GDH-TPI inh: GDH-TPI coupling enzyme inhibitors, primary screen, artefact control for M. tuberculosis FBA inhibitor project, biochemical, absorbance, full deck | hit rate 1.2% among 360,000 | GDH-TPI coupled enzyme counterscreen, NADH absorbance | inhibition, % at 4.8 µM;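 also: 0% = DMSO wells and 100% = wells lacking the enzyme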
VHR inh abs: VHR1 phosphatase inhibitors, primary screen, biochemical, absorbance, uHTS | Dual specificity protein phosphatase 3 (Homo sapiens), P51452 | recombinant VHR phosphatase, pNPP absorbance | inhibition, % at 13.3 µM | hit rate 0.52% among 290,000 | AID 1654, 2009; in the data active = inhibition above about 50%
Target sequence (P51452 whole entry, looked up): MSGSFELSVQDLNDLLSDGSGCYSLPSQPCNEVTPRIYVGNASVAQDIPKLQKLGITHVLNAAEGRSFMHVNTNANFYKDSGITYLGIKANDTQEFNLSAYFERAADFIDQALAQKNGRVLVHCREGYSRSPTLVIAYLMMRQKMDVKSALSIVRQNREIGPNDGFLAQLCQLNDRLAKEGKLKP
RecA splice inh: Mtb RecA intein splicing inhibitors, primary screen, biochemical, fluorescence, HTS; hit rate 0.75% among 290,000; inhibition, % (test concentration not listed); Protein RecA (Mycobacterium tuberculosis (strain ATCC 25618 / H37Rv)), P9WHJ3; cell-free RecA intein splicing; in the data active = inhibition above about 30%;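 also: 0% = vehicle wells and 100% = reference inhibitor control wells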
FBA Mtb inh: Mtb FBA enzyme inhibitors, primary screen, biochemical, fluorescence, strain H37Rv. Fructose-bisphosphate aldolase (Mycobacterium tuberculosis (strain ATCC 25618 / H37Rv)), …. purified M. tuberculosis FBA, fluorescence read-out. inhibition, % at 1 µM. hit rate 2.3% among 360,000. AID 588726, 2011; in the data active = inhibition above about 27%;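 also: 0% = vehicle and 100% = reference inhibitor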
Target sequence (P9WQA3 whole entry, looked up): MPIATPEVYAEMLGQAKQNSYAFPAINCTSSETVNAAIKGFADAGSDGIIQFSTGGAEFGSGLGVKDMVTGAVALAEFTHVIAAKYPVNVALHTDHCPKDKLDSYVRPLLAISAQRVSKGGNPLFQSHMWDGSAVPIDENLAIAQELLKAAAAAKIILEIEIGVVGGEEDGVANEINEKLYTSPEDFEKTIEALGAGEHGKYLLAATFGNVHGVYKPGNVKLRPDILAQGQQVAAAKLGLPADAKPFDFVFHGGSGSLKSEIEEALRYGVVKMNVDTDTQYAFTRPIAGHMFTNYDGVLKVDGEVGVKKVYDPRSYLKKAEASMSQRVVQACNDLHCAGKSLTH
CCHF vOTU inh: CCHFV vOTU protease inhibitors, primary screen, biochemical, Pep-AMC substrate, fluorescence; inhibition, % at 11.5 µM; hit rate 0.55% among 370,000; Crimean-Congo hemorrhagic fever virus L polyprotein viral ovarian tumor (vOTU) protease …; AID 651958, 2012; also: 0% = vehicle wells with enzyme and 100% = no enzyme wells
SARS 3CLpro inh: SARS-CoV 3CLpro protease inhibitors, primary screen, biochemical, quenched FRET. hit rate 0.14% among 290,000. inhibition, % at 6 µM. recombinant SARS-CoV 3CLpro, quenched FRET peptide cleavage. Replicase polyprotein 1ab (Severe acute respiratory syndrome coronavirus), P0C6X7; in the data active = inhibition above about 12%
* hit, by the source's call; i = inactive; . = not tested or not shown; + = active, no number. Only some compounds are listed: those with a hit (about 4.7% of all), similar ones and a draw of the others. Rule as the data show it, unless noted: active = inhibition above about 30%; inactive = the rest.

SMILES	GDH-TPI inh	VHR inh abs	RecA splice inh	FBA Mtb inh	CCHF vOTU inh	SARS 3CLpro inh
CCCCCCCC/C=C\CCCCCCCC(=O)NCCO	0	.	.	4	4	.
CC(=O)Nc1cc(-c2cccc(NS(C)(=O)=O)c2)cn2c(-c3cccc(C(F)(F)F)c3)cnc12	7	.	.	2	7	.
N#C/C(=C\c1cc(O)c(O)c(O)c1)C(N)=O	16	22	-3	-16	20	-1
Cc1cc(C)cc(C(=O)Nc2c3c(nn2C(C)(C)C)CS(=O)(=O)C3)c1	5	51*	4	-1	13	-3
Cc1ccc2[nH]c3c(=O)n(N)c(=O)[nH]c3c2c1	10	-7	1	119*	-41	-3
Cc1cc(OC(C)C(=O)NCC2CCC(C(=O)O)CC2)c2c3c(c(=O)oc2c1)CCC3 (stereo unspecified)	7	-4	-2	20	-8	-4
O=C(CCl)c1ccc2c(c1)CCN2C(=O)C1CC1	.	-5	60*	.	.	-1
CCN1C(=O)[C@H]2[C@@H](c3ccc(-c4cc(C(C)=O)cs4)cc3)N3CCC[C@@]3(C(=O)OC)[C@H]2C1=O	40*	.	.	8	-2	.
COc1ccc2c(C)c(Cl)c(=O)oc2c1	16	26	-9	153*	-107	-5
COc1ccc(S(=O)(=O)N2CCC(C(=O)NCc3ccncc3)CC2)cc1	8	12	-2	1	-14	-5
O=C1COc2ccccc2C(c2nnnn2Cc2ccccc2)N1Cc1cccs1 (stereo unspecified)	.	.	.	.	-5	.
O=C(Oc1cc2oc(=O)c3c(c2cc1Cl)CCCC3)c1ccco1	15	6	-17	+	-275	5
Cc1ccc(C(=O)Oc2ccc([N+](=O)[O-])cc2)cc1S(=O)(=O)N1CCCCCC1	-2	18	30*	-5	2	0
CCOC(=O)/C=C1\SCC(=O)N1CC(=O)Nc1cc(S(=O)(=O)N(C)C)ccc1C	0	.	.	-1	-4	.
COc1ccc(-c2c(C(F)(F)F)oc3c(CN4CCN(C)CC4)c(O)ccc3c2=O)cc1	21	-10	-3	-6	13	4
COc1ccc(-c2cncc3nccn23)cc1OC	10	.	.	6	-21	.
O=C(NC(NC(=S)Nc1ccc(Cl)cc1Cl)C(Cl)(Cl)Cl)c1cccc([N+](=O)[O-])c1 (stereo unspecified)	-12	11	37*	-1	-9	7
Nc1nc(N)c2[nH]c(-c3ccccc3)nc2n1	11	8	-2	+	-146	5
CSc1nc2nccc(/C=C\c3ccccc3)n2n1	31*	13	2	-2	3	2
O=C(Nc1nccs1)c1cnc2sccn2c1=O	45*	.	.	1	7	.
CCOc1ccc(N2CC(O)=C(c3nc4ccccc4c(=O)[nH]3)C2=N)cc1	-3	56*	8	2	-21	-2
O=C(NCC(=O)N(Cc1cccs1)C(C(=O)NC1CCCCC1)c1ccncc1)c1ccco1 (stereo unspecified)	-2	25	3	-4	-6	0
O=C(O)c1ccc(-n2c(=O)c3ccccc3c3ccccc3c2=O)cc1	-4	10	32*	3	-1	-3
COCCCn1c(=NC(C)=O)c(C#N)cc2c(=O)n3cccc(C)c3nc21	-1	34	i	+	-92	4
COC(=O)CSc1ncnc2c1sc1nc(N3CCOCC3)c3c(c12)CCCC3	5	11	-1	0	7	4
SMILES	GDH-TPI inh	VHR inh abs	RecA splice inh	FBA Mtb inh	CCHF vOTU inh	SARS 3CLpro inh
COc1ccc(CNC(=O)c2cc3ccccc3oc2=O)cc1	15	16	6	3	-1	1
COc1ccc(-n2c(COc3ccccc3)nnc2SCc2nc3ccccc3[nH]2)cc1	.	.	.	.	-2	.
COc1ccc(N2C(=O)c3ccccc3NC2c2ccc(OC)c(CSc3ccccn3)c2)cc1 (stereo unspecified)	11	34	-5	22	4	0
CC(/C=C/c1ccco1)=N/NC(=O)OC(C)(C)C	2	13	.	3	1	2
CN1C(=O)CC(N2CCC(C(N)=O)(N3CCCCC3)CC2)C1=O (stereo unspecified)	12	-1	-1	1	0	-1
CCOC(=O)c1sc2nc(CC(=O)OC)nc(NCCN(CC)CC)c2c1C	24	45	0	132*	-30	-4
N#C/C(=N\Nc1ccccc1)C(N)=S	31*	0	7	-7	-5	-4
Cc1cccc(NC(=O)N2CCCC2)c1	1	52*	2	4	-9	0
COc1ccc(-c2cc3nc4n(c(=O)c3s2)CCC4)cc1	13	10	-2	+	-92	-5
Nc1c(C(=O)NCc2ccccc2)c2nc3ccccc3nc2n1-c1ccc2c(c1)OCO2	-4	4	-8	-1	-2	5
COc1ccccc1/C=C/C=N/NC(=O)c1cc(-c2ccco2)[nH]n1	32*	6	10	-1	0	6
CCCCn1c(-c2ccco2)nc2oc3ccccc3c(=O)c2c1=O	13	22	-1	8	-2	4
CC1=NNC(=O)C1C(c1cccc(O)c1)C(C#N)C#N (stereo unspecified)	-10	18	60*	-2	0	5
CCCCOc1ccc(N=Cc2cccs2)cc1	16	-7	1	-2	-18	0
CC(C)CN(C(=O)C1CSC2(C)CCC(=O)N12)c1c(N)n(Cc2ccccc2)c(=O)[nH]c1=O (stereo unspecified)	3	0	-1	1	-2	1
COc1ccc(-c2csc(NC(=O)c3ccc(S(C)(=O)=O)cc3)n2)cc1	7	13	6	0	1	-2
CCCc1c(C(=O)N/N=C/C(C)=C/c2ccccc2)nnn1-c1nonc1N	3	-13	0	2	15	-1
Nc1ccc(-c2cn3cccnc3n2)cc1	38*	17	-2	8	1	-5
CCN1CCCC1CNC(=O)c1cn(C)c2ccc(S(=O)(=O)N3CCCCCC3)cc2c1=O (stereo unspecified)	10	51*	.	0	5	-2
COc1ccc(C=NNc2nc3c([nH]2)c(=O)n(C)c(=O)n3C)cc1	34*	.	.	-1	7	.
Cc1c(F)cccc1NS(=O)(=O)c1ccc(N2CCCC2=O)cc1	9	.	.	1	7	.
